Consider 15 molecules from PubChem BioAssay (NCI).

Some test systems named below: SK-MEL-2 melanoma; EKVX NSCLC; SN12C renal; UO-31 renal; TK-10 renal; ACHN renal; CAKI-1 renal; A498 renal; CCRF-CEM leukemia; MOLT-4 leukemia.
Holding throughout (experiment): NCI-60 one-dose screen, 48 h (100 = growth as untreated, 0 = no growth, -100 = all killed)
What all share (conditions): 10 µM unless noted

Compounds without any hit were thinned out: in the full panel of roughly 83,000, 20% have a hit.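 Interpretation: 100, growth as untreated; towards 0, rising growth inhibition; 0, no net growth; 0 to -100, cell death. Compounds scoring below 10 were considered active.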 A number with no mark means an inactive call. Active and inactive are the calls of the source.

In the case of `O=C(NNC(=O)N1c2ccccc2C=Cc2ccccc21)c1ccccc1`, the growth in the experiment with SK-MEL-2 melanoma was 119%; in the experiment on EKVX NSCLC, 91.7%; in the experiment with SN12C renal, 102%; in the experiment with UO-31 renal, 96%; in the experiment on TK-10 renal it was 96%; in the experiment on ACHN renal it was 102%. The growth was 97.3% in the experiment with CAKI-1 renal, 103% with A498 renal, 98.9% in the experiment with CCRF-CEM leukemia and 102% in the experiment with MOLT-4 leukemia.
For the molecule `O=C(O)/C=C/C(=O)c1ccc(Cl)cc1`, the growth is 109% in the experiment with SK-MEL-2 melanoma; 114% in the experiment on EKVX NSCLC; 112% in the experiment with SN12C renal; 90.1% in the experiment on UO-31 renal; 105% with TK-10 renal; 106% in the experiment with ACHN renal. Moreover, the growth in the experiment with CAKI-1 renal and in the experiment with A498 renal was 107% in each case.
For `C=C(C)[C@@H]1C[C@@H]2Cc3cc(Cl)ccc3N1O2`, the growth with SK-MEL-2 melanoma was 130%; in the experiment on EKVX NSCLC, 84.7%; with SN12C renal it was 102%; with UO-31 renal it was 100%; with TK-10 renal, 129%; with ACHN renal it was 99%. Also, the growth was 95.9% in the experiment on CAKI-1 renal, 96.3% in the experiment with A498 renal and -70.8% (active) in the experiment with CCRF-CEM leukemia.
On to `C=C(C)[C@@H]1C[C@@H]2Cc3cc(F)ccc3N1O2`, for which the growth is 98.1% with SK-MEL-2 melanoma; 85.9% with EKVX NSCLC; 98.6% in the experiment on SN12C renal; 77.4% in the experiment on UO-31 renal; 97% in the experiment with TK-10 renal; 95.4% in the experiment with ACHN renal. The growth is 98% with CAKI-1 renal, 95.2% with A498 renal and -47.4% (active) with CCRF-CEM leukemia.
As to `COc1c2occc2c(OC)c2c(=O)c(-c3cc(-c4ccc(F)cc4)c(C#N)c(N)n3)c(C)oc12`, the growth in the experiment on SK-MEL-2 melanoma was 59.9%; in the experiment on EKVX NSCLC it was 32%; in the experiment with SN12C renal, 39.5%; in the experiment on UO-31 renal it was 25.3%; in the experiment on TK-10 renal it was 53.7%; in the experiment with ACHN renal, 41.8%. The growth with CAKI-1 renal is 50.5%; in the experiment on A498 renal, 25.7%; in the experiment on CCRF-CEM leukemia it was 16%; in the experiment on MOLT-4 leukemia it was 5.86% (active).
With `C=CCn1cc(-c2nc3ccccc3s2)c2cc(-c3ccc4c5c(cccc35)C(=O)N(CCN3CCNCC3)C4=O)ccc21`, the growth in the experiment on SK-MEL-2 melanoma was 99%; in the experiment on EKVX NSCLC, 87.8%; with SN12C renal it was 76.3%; with UO-31 renal it was 80.7%; in the experiment on TK-10 renal, 132%; in the experiment with ACHN renal, 67.4%. The growth with CAKI-1 renal is 74%; with A498 renal it was 98.9%; with CCRF-CEM leukemia, 30.2%; in the experiment on MOLT-4 leukemia it was 92.8%.
Take `O=C(C1=Cc2cc3ccccc3n2Cc2cnnn21)c1ccccc1`: the growth in the experiment on SK-MEL-2 melanoma is 44.1%; with EKVX NSCLC, 82.9%; with SN12C renal it was 50.3%; with UO-31 renal, 64.8%; in the experiment on TK-10 renal it was 72.7%; in the experiment on ACHN renal, 74.6%. Moreover, the growth in the experiment with CAKI-1 renal is 58%; in the experiment on A498 renal, 71.7%; in the experiment on CCRF-CEM leukemia, 53%; in the experiment on MOLT-4 leukemia, 42.1%.
As to `C[n+]1c(/C=C/c2c(O)ccc3ccccc23)ccc2ccccc21`, the growth in the experiment on SK-MEL-2 melanoma is 29.4%; in the experiment with EKVX NSCLC, 44.8%; in the experiment on SN12C renal it was 32.4%; with UO-31 renal it was 22.2%; in the experiment on TK-10 renal, 49.1%; in the experiment on ACHN renal it was 31.6%. The growth with CAKI-1 renal is 35.1%; with A498 renal it was 52.9%; in the experiment on CCRF-CEM leukemia, 10.2%.
In the case of `CC(O)CN1CCCCC1` (centres undefined), the growth was 113% with SK-MEL-2 melanoma; 105% in the experiment on EKVX NSCLC; 96.8% in the experiment with SN12C renal; 86.3% in the experiment on UO-31 renal; 110% with TK-10 renal; 108% in the experiment with ACHN renal. Besides, the growth in the experiment on CAKI-1 renal was 95.7%; in the experiment on A498 renal, 94.5%.
Regarding `Clc1ccc(-c2nc3ccccc3s2)cc1Cl`, the growth was 94.8% with SK-MEL-2 melanoma; 85.3% in the experiment with EKVX NSCLC; 92.3% in the experiment with SN12C renal; 72.3% with UO-31 renal; 81.5% in the experiment on TK-10 renal; 93.3% with ACHN renal. The growth in the experiment with CAKI-1 renal was 83.9%; in the experiment on A498 renal, 77%.
`COC(=O)c1cc2cc(-c3ccc(OC)cc3)cnc2[nH]1`: the growth was 8.37% (active) in the experiment on SK-MEL-2 melanoma; 47% in the experiment on EKVX NSCLC; 51.9% in the experiment with SN12C renal; 34.9% in the experiment on UO-31 renal; 38.9% in the experiment with TK-10 renal; 44% with ACHN renal. Also, the growth in the experiment with CAKI-1 renal is -2.35% (active); with A498 renal it was 28.1%; in the experiment on CCRF-CEM leukemia, 22.3%; in the experiment on MOLT-4 leukemia, 22.8%.
Take `C=C1C(=O)O[C@H]2[C@H]1CC/C(Cn1cc(CNC(=O)c3cc4ccccc4[nH]3)nn1)=C\CC[C@@]1(C)O[C@@H]21`: the growth in the experiment on SK-MEL-2 melanoma was 59.6%; in the experiment on EKVX NSCLC, 86.9%; in the experiment with SN12C renal, 59.2%; in the experiment with UO-31 renal it was 73.4%; in the experiment on TK-10 renal, 53%; in the experiment with ACHN renal, 55.8%. The growth is 80.8% with CAKI-1 renal, 106% in the experiment with A498 renal, -18.8% (active) in the experiment on CCRF-CEM leukemia and 4.74% (active) in the experiment on MOLT-4 leukemia.
As for `Cc1c(C(N)=O)sc2c1c(=O)n(Cc1ccccc1)c1nnc(Nc3ccccc3)n21`, the growth with SK-MEL-2 melanoma was 103%; in the experiment on EKVX NSCLC, 94.1%; in the experiment on SN12C renal, 99.2%; in the experiment on UO-31 renal, 67.9%; with TK-10 renal, 113%; in the experiment with ACHN renal, 96.4%. In addition, the growth is 82% with CAKI-1 renal and 110% in the experiment on A498 renal.
Take `CC(C)(C)n1cc(-c2ccnc(NCCNS(=O)(=O)c3ccc(F)cc3)c2)c(-c2cccc(O)c2)n1`: the growth was 66.5% in the experiment with SK-MEL-2 melanoma; 63% with EKVX NSCLC; 55.8% in the experiment with SN12C renal; 53.9% in the experiment with UO-31 renal; 102% in the experiment on TK-10 renal; 63% in the experiment with ACHN renal. In addition, the growth in the experiment with CAKI-1 renal is 61.3%; in the experiment on A498 renal, 56.7%; in the experiment on CCRF-CEM leukemia, 46.4%; with MOLT-4 leukemia, 35.3%.
Take `CN(C[C@H]1Cc2c(cccc2N2CCN(Cc3ccccn3)CC2)CN1)[C@H]1CCCc2cccnc21`: the growth in the experiment with SK-MEL-2 melanoma was 73.2%; in the experiment with EKVX NSCLC, 54.8%; in the experiment on SN12C renal it was 53.5%; with UO-31 renal, 20.1%; in the experiment on TK-10 renal, 58.7%; with ACHN renal, 43.2%. The growth in the experiment with CAKI-1 renal was 42.8%; in the experiment with A498 renal, 65.9%; in the experiment on CCRF-CEM leukemia, 41.2%; with MOLT-4 leukemia, 41%.
